Source: PubChem BioAssay
SW480 rereplic: A quantitative high throughput screen for small molecules that induce DNA re-replication in SW480 colon adenocarcinoma cells; SW480 DNA re-replication, Hoechst DNA content imaging, 48 h; 1.8% of 340,000 active; Potency, µM (series often up to 46.1 µM), hits mostly activators; also: nearly all actives have a fitted effect of over 55% in size
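Quantitative HTS format with DMSO vehicle controls; 48 hr drug incubation at 37 C, then 40 min Hoechst staining and scanning imager measurement at 405 nm excitation.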
KB-V1 MDR tox: qHTS assay for MDR1-selective chemotherapeutics: Primary screen using the drug-selected MDR subline cells KB-V1 | KB-V1 MDR cells viability, CellTiter-Glo, 72 h | Potency, µM (top dose mostly 46.1 µM), usual class: cytotoxic | 3.4% of 400,000 active | AID 1347076, 2019; also: nearly all actives have a fitted effect of over 60% in size
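Cells of the MDR subline KB-V1 are plated, dosed with compound at multiple concentrations, and incubated 72 h at 37 degrees C; CellTiter-Glo is then added and luminescence read after 10 min.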
ALOX12 inh: Primary qHTS assay for inhibitors of human arachidonate 12S-lipoxygenase (ALOX12): Round 2; Polyunsaturated fatty acid lipoxygenase ALOX12 (Homo sapiens), P18054; purified 12hLO, xylenol orange hydroperoxide absorbance; Potency, µM (series often up to 108 µM), hits mostly inhibitors; 1.1% of 580,000 active; AID 1671190, 2021
Target sequence (P18054 whole entry, looked up): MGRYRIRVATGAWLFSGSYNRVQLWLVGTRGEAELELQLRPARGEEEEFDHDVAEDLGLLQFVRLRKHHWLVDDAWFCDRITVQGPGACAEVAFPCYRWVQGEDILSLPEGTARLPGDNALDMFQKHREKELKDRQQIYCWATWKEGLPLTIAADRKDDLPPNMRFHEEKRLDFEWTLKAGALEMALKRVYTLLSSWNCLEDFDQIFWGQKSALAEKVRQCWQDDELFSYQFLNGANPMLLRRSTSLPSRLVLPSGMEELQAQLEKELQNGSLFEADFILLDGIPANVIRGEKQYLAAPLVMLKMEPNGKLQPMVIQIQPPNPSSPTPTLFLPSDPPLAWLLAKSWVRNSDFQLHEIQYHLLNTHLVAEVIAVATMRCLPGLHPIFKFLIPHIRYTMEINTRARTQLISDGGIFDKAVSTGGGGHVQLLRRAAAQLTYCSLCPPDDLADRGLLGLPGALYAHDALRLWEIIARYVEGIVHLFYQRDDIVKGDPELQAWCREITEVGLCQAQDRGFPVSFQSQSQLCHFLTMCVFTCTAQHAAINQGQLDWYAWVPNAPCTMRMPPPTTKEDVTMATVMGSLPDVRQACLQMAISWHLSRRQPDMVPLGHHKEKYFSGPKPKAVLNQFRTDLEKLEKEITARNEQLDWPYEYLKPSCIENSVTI
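Purified human 12hLO at 150 nM in 25 mM Hepes, 0.01% Triton X-100, pH 7.0, preincubated 15 min at room temperature with compound. Reaction started with 40 uM arachidonic acid, 30 min at room temperature. Hydroperoxide measured by Fe-xylenol orange, 573/405 nm absorbance ratio.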
KB-3-1 tox: qHTS assay for MDR1-selective chemotherapeutics: Primary screen using the parental adenocarcinoma cell KB-3-1; Potency, µM (top dose mostly 46.1 µM), most hits filed as cytotoxic; KB-3-1 viability, CellTiter-Glo ATP luminescence, 72 h; 1.4% of 400,000 active; also: nearly all actives have a fitted effect of over 60% in size
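Multi-concentration cytotoxicity screen in KB-3-1 cells grown in DMEM lacking phenol red with 10% FBS. After 72 h at 37 °C with compound, ATP-dependent luminescence was recorded.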
MCF10A rereplic: A quantitative high throughput screen for small molecules that induce DNA re-replication in MCF 10a normal breast cells. 2.9% of 350,000 active. AID 624296, 2012. MCF 10A DNA re-replication, Hoechst nuclear intensity, 48 h. Potency, µM (highest dose often 46.1 µM), actives largely listed as activators; also: nearly all actives have a fitted effect of over 50% in size
PINK1 expr mod: A Quantitative High throughput Screen to Identify Chemical Modulators of PINK1 Expression | PINK1 immunofluorescence, high-content cytometry, 24 h | Potency, µM (titrated, usually from 76.6 µM), usual class: activators | 0.2% of 410,000 active | AID 624263, 2012; active = well fitted activation curve with a large enough effect; inconclusive = small, poorly fitted or top-dose-only effect; cell line not stated here; also: nearly all actives have a fitted effect of over 65% in size
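Cells are seeded, rested 12 hours, then given compound at five concentrations or DMSO for 24 hours. After fixation, blocking and antibody staining, PINK1 amount and mitochondrial localization are scored; CCCP serves as control.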
Of the large screens only hits and unclear results are named; the others gave an inactive call. Shown are actives, neighbours in structure and some others; about 5.8% of the full set was active somewhere. Unless noted, calls follow the shape of the dose curve; as a rule, active = well fitted curve in the direction sought with a large enough effect; inconclusive = small, poorly fitted or top-dose-only effect, or another doubt; inactive = no such curve, though single readings can be large; an effect the other way counts as inactive or inconclusive.

O=C(CCS(=O)(=O)c1cccc2nonc12)N1CCN(c2ccc(F)cc2)CC1	KB-V1 MDR tox 23µM
O=C(NCCCN=C1NS(=O)(=O)c2ccccc21)c1ccc(S(=O)(=O)N2CCCCC2)cc1	SW480 rereplic inconclusive, KB-3-1 tox 20.6µM, MCF10A rereplic 23.1µM
COCCNc1nc(NCc2cccc(OC)c2OC)c2sccc2n1	KB-V1 MDR tox inconclusive (no result: SW480 rereplic, MCF10A rereplic)
Cc1nn2c(c1-c1ccccc1[S+](C)(=O)[O-])N(Cc1ccc(C(=O)O)s1)CCC2	ALOX12 inh 32µM (no result: SW480 rereplic, KB-V1 MDR tox, KB-3-1 tox, MCF10A rereplic, PINK1 expr mod)
CC1(C)CC(=O)c2sc(NS(=O)(=O)c3ccc(Cl)cc3)nc2C1	ALOX12 inh inconclusive
O=C(c1ccccc1)N(Cc1cccc2[nH]ccc12)C1CC1	none (no result: SW480 rereplic, KB-V1 MDR tox, KB-3-1 tox, MCF10A rereplic, PINK1 expr mod)
Clc1ncc(CN2CCN(c3ccccc3)CC2)s1	none
O=C(NC(=S)Nc1nc(-c2ccccc2)cs1)c1cncc(Br)c1	none
COc1ccc(C2CC(c3cccs3)=NN2C(=O)CSc2nnnn2C)cc1OC (centres undefined)	none
CCCC[n+]1c(NCc2cc(Br)cc(Br)c2[O-])[nH]c2ccccc21	none (no result: SW480 rereplic, KB-V1 MDR tox, KB-3-1 tox, MCF10A rereplic, PINK1 expr mod)
CC1CCCCN1C(=O)c1ccc(COc2ccc([N+](=O)[O-])cc2)o1 (centres undefined)	KB-V1 MDR tox 18µM, MCF10A rereplic inconclusive
CC1CCCN(c2nc3ccccc3nc2C(C#N)S(=O)(=O)c2cccs2)C1 (centres undefined)	KB-V1 MDR tox inconclusive, ALOX12 inh inconclusive, MCF10A rereplic inconclusive
CCOC(=O)Cn1nnnc1C(CC)N(Cc1cccs1)Cc1cc2cc(C)ccc2[nH]c1=O (centres undefined)	KB-V1 MDR tox inconclusive
CC1(C)CC(=O)c2sc(NC(=O)CN3CCCCC3)nc2C1	ALOX12 inh 32µM
Cc1cc(C)c(S(=O)(=O)NCC(c2cccnc2)S(=O)(=O)c2ccccc2)c(C)c1 (centres undefined)	none (no result: SW480 rereplic, KB-V1 MDR tox, KB-3-1 tox, MCF10A rereplic, PINK1 expr mod)
N#Cc1cc2c(nc1SCC(=O)Nc1sc3c(c1C#N)CCC3)CCCCCC2	SW480 rereplic inconclusive, MCF10A rereplic 3.3µM
C=CCc1cc(/C=C/c2nc(O)c([N+](=O)[O-])c(=O)[nH]2)cc(OC)c1O	ALOX12 inh 40µM
O=C(CCc1nc2ccccc2c(=O)[nH]1)Nc1nnc(SCc2ccccc2)s1	ALOX12 inh inconclusive
Cc1ccc(C(=O)Nc2cccc(C(F)(F)F)c2)cc1NC(=O)c1c[nH]c2cc(C(F)(F)F)ccc2c1=O	KB-3-1 tox inconclusive
CC1(C)CC(=O)c2sc(NC(=O)CCS(=O)(=O)c3ccccc3)nc2C1	KB-3-1 tox 21µM, MCF10A rereplic 23µM
CSC1(SC2=NCCN2)SC2(NCCN2)S1	SW480 rereplic inconclusive, KB-V1 MDR tox inconclusive, ALOX12 inh inconclusive, KB-3-1 tox inconclusive, MCF10A rereplic 3.66µM
O=c1c(-c2ccc([N+](=O)[O-])cc2)coc2c(O)c(O)ccc12	SW480 rereplic 13µM, KB-V1 MDR tox inconclusive, ALOX12 inh 6.31µM
Cc1cccc(-c2n[nH]c(=S)n2C)c1	KB-V1 MDR tox 21µM, ALOX12 inh inconclusive, KB-3-1 tox inconclusive
FC(F)(F)Sc1ccc(NC(=S)NCc2ccccc2)cc1	KB-V1 MDR tox inconclusive, ALOX12 inh 40µM, KB-3-1 tox inconclusive, MCF10A rereplic inconclusive, PINK1 expr mod inconclusive
O=C(CSc1n[nH]c(=O)n1C1CC1)Nc1cc(Cl)ccc1Oc1ccccc1	KB-V1 MDR tox 16µM, MCF10A rereplic inconclusive
Clc1ccc(-c2noc(-c3ccncc3)n2)cc1	none (no result: SW480 rereplic, KB-V1 MDR tox, KB-3-1 tox, MCF10A rereplic, PINK1 expr mod)
COC(=O)c1cc(-c2c(C)oc3cc(OC)ccc3c2=O)c(C)o1	KB-V1 MDR tox 18µM
